This passage reports growth results from PubChem BioAssay (NCI).

Some test systems named below: SR leukemia; RPMI-8226 leukemia; OVCAR-8 ovarian; OVCAR-5 ovarian; OVCAR-4 ovarian; SK-OV-3 ovarian; IGROV1 ovarian; OVCAR-3 ovarian; HS 578T breast; NCI/ADR-RES ovarian; T-47D breast; BT-549 breast; MDA-MB-435 melanoma; SW-620 colon; MCF7 breast; HCT-116 colon; HCC-2998 colon; KM12 colon.
Assay in all cases: NCI-60 one-dose screen, 48 h (100 = growth as untreated, 0 = no growth, -100 = all killed)
What all share (conditions): 10 µM unless noted

The panel holds about 83,000 compounds, 20% with a hit somewhere; the sample as a whole holds those more often.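 Testing used 96-well plates and a 48-hour single-concentration exposure. Example: -40 means 40% of the starting cells died.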 Unmarked numbers belong to inactive results. The source made the active and inactive calls. Rule for the calls: active = growth percent below 10; inactive = the rest.

`O=C(O)c1nn(-c2ccc(Cl)cc2)nc1N1CCCC1`: the growth in the assay with SR leukemia was 99%; with RPMI-8226 leukemia it was 101%; in the assay on OVCAR-8 ovarian it was 96%; in the assay on OVCAR-5 ovarian it was 94.9%; with OVCAR-4 ovarian, 91.2%; in the assay on SK-OV-3 ovarian, 97.2%. Further, the growth in the assay on IGROV1 ovarian was 93%; with OVCAR-3 ovarian it was 105%; in the assay with HS 578T breast, 97%; with NCI/ADR-RES ovarian, 99.5%; in the assay with T-47D breast it was 94.4%; in the assay with BT-549 breast, 95.4%. Also, the growth is 100% in the assay with MDA-MB-435 melanoma; 90.6% with SW-620 colon; 91% in the assay on MCF7 breast; 101% with HCT-116 colon; 103% in the assay on HCC-2998 colon; 107% with KM12 colon.

With `COc1ccc(C2=C/C(=C\c3ccccc3O)C(=O)N2Cc2ccccc2)cc1`, the growth in the assay with SR leukemia was 45.2%; in the assay on RPMI-8226 leukemia, 63%; in the assay on OVCAR-8 ovarian, 70.9%; in the assay with OVCAR-5 ovarian it was 111%; with OVCAR-4 ovarian, 92.6%; in the assay with SK-OV-3 ovarian, 73.8%. The growth in the assay on IGROV1 ovarian is 77.5%; in the assay on OVCAR-3 ovarian, 92.9%; in the assay with HS 578T breast it was 74.8%; with NCI/ADR-RES ovarian, 79.9%; in the assay on T-47D breast, 68.9%; in the assay on BT-549 breast it was 70.4%. In addition, the growth was -4.21% (active) in the assay with MDA-MB-435 melanoma; 92.2% in the assay with SW-620 colon; 62.8% in the assay on MCF7 breast; 72.5% in the assay with HCT-116 colon; 107% in the assay with HCC-2998 colon; 70.3% in the assay with KM12 colon.

`CS(=O)(=O)Nc1cc(-c2ccc3ncnc(Nc4cccc(Cl)c4)c3c2)cnc1Cl`: the growth is 0.413% (active) with SR leukemia; -44.8% (active) in the assay with RPMI-8226 leukemia; 16.4% in the assay on OVCAR-8 ovarian; 7.66% (active) with OVCAR-5 ovarian; 13.7% with OVCAR-4 ovarian; -28.4% (active) in the assay on SK-OV-3 ovarian. The growth in the assay with IGROV1 ovarian was -25.7% (active); with OVCAR-3 ovarian, -10.7% (active); in the assay on HS 578T breast, -13.6% (active); in the assay on NCI/ADR-RES ovarian, 19.2%; with T-47D breast, -22.9% (active); with BT-549 breast, -15.5% (active). The growth in the assay on MDA-MB-435 melanoma was 8.58% (active); with SW-620 colon, 11.5%; with MCF7 breast, 5.3% (active); in the assay with HCT-116 colon, -26.9% (active); in the assay with HCC-2998 colon it was 2.63% (active); with KM12 colon, 5.4% (active).

As for `COc1cccc(-c2cc(-c3ccc(Nc4nc(Nc5ccc(Cl)cc5)nc(Nc5ccc(Cl)cc5)n4)cc3)nc(N)c2C#N)c1`, the growth in the assay with SR leukemia is -6.27% (active); with RPMI-8226 leukemia, -55.8% (active); in the assay on OVCAR-8 ovarian, 48.9%; in the assay with OVCAR-5 ovarian, 82.2%; in the assay with OVCAR-4 ovarian, 23.6%; with SK-OV-3 ovarian, 122%. Also, the growth was 10.1% with IGROV1 ovarian; -52.7% (active) in the assay with OVCAR-3 ovarian; 14.1% in the assay with HS 578T breast; 73.3% in the assay with NCI/ADR-RES ovarian; -30.3% (active) with T-47D breast; -30.1% (active) in the assay on BT-549 breast. Further, the growth was -5.12% (active) in the assay with MDA-MB-435 melanoma; -39.7% (active) with SW-620 colon; 28.5% in the assay on MCF7 breast; 6.35% (active) in the assay on HCT-116 colon; -29.9% (active) with HCC-2998 colon; 46.7% in the assay on KM12 colon.

As to `COc1ccc2c(c1)C(c1c[nH]c3ccccc13)(c1c[nH]c3ccccc13)CCO2`, the growth in the assay on SR leukemia is 55.9%; in the assay with RPMI-8226 leukemia it was 33.3%; with OVCAR-8 ovarian it was 61.2%; in the assay on OVCAR-5 ovarian, 76.6%; in the assay on OVCAR-4 ovarian, 26%; with SK-OV-3 ovarian it was 23.9%. Besides, the growth is 48% in the assay with IGROV1 ovarian; 57.4% with OVCAR-3 ovarian; 55.5% in the assay on HS 578T breast; 54.1% in the assay with NCI/ADR-RES ovarian; -6.36% (active) in the assay with T-47D breast; 55.6% in the assay on BT-549 breast. For the same molecule, the growth in the assay on MDA-MB-435 melanoma was 49.9%; in the assay with SW-620 colon it was 61.9%; in the assay on MCF7 breast, 30.7%; in the assay with HCT-116 colon it was 18.8%; with HCC-2998 colon it was 72.4%; in the assay with KM12 colon, 46.2%.

For the molecule `Cn1cc(-c2ccc3c(Nc4cccc(NC(=O)Nc5cccc(F)c5)c4)ncnc3c2)cn1`, the growth is 0.802% (active) with SR leukemia; -25.4% (active) in the assay on RPMI-8226 leukemia; 34.6% with OVCAR-8 ovarian; 67.6% with OVCAR-5 ovarian; 67.6% in the assay on OVCAR-4 ovarian; 3.1% (active) in the assay with SK-OV-3 ovarian. The growth in the assay with IGROV1 ovarian was 23.8%; with OVCAR-3 ovarian it was 44.7%; with HS 578T breast, 29.8%; in the assay on NCI/ADR-RES ovarian, 78%; in the assay on T-47D breast it was 21.5%; with BT-549 breast, 47.4%. For the same molecule, the growth was 57.8% in the assay on MDA-MB-435 melanoma; 57.7% with SW-620 colon; 22.1% with MCF7 breast; 25.5% in the assay with HCT-116 colon; 83.3% in the assay on HCC-2998 colon; 20.4% in the assay on KM12 colon.

Take `Cc1c(C)c2c(c(C)c1OC(=O)CCC(=O)[O-])CCC(C)(CCCCCCCCCCC[P+](c1ccccc1)(c1ccccc1)c1ccccc1)O2` (centres undefined): the growth with SR leukemia is -25.5% (active); in the assay on RPMI-8226 leukemia it was -47.7% (active); with OVCAR-8 ovarian, 3.73% (active); with OVCAR-5 ovarian, 13.5%; in the assay with OVCAR-4 ovarian it was -1.74% (active); in the assay on SK-OV-3 ovarian it was -27% (active). Besides, the growth in the assay on IGROV1 ovarian is -13.1% (active); in the assay on OVCAR-3 ovarian, -76.4% (active); in the assay on HS 578T breast, -15% (active); in the assay on NCI/ADR-RES ovarian, 74.3%; in the assay with T-47D breast it was -41.6% (active); in the assay on BT-549 breast, -60.2% (active). Also, the growth in the assay with MDA-MB-435 melanoma was -89% (active); with SW-620 colon, 9.14% (active); in the assay on MCF7 breast, -28.2% (active); with HCT-116 colon, -9.97% (active); in the assay with HCC-2998 colon it was -70.3% (active); in the assay with KM12 colon, -87.7% (active).

Turning to `COC1=C(OC)C(=O)C(CCCCCCCCCCO)=C(C)C1=O`, the growth in the assay with SR leukemia was 24%; in the assay on RPMI-8226 leukemia, 76%; with OVCAR-8 ovarian it was 49.4%; with OVCAR-5 ovarian, 103%; in the assay with OVCAR-4 ovarian, -13.7% (active); in the assay with SK-OV-3 ovarian, 82.7%. Moreover, the growth is 57.7% with IGROV1 ovarian; 69% in the assay on OVCAR-3 ovarian; 92.6% in the assay on HS 578T breast; 29.2% in the assay on NCI/ADR-RES ovarian; 19.3% with T-47D breast; 87.4% in the assay on BT-549 breast. The growth with MDA-MB-435 melanoma is -51% (active); in the assay with SW-620 colon, 103%; in the assay with MCF7 breast, 30.2%; in the assay on HCT-116 colon, 52.9%; with HCC-2998 colon, 115%; with KM12 colon it was 67.5%.
